Methyltransferases – Primary Screen for Target Class Profiling of Small Molecule Inhibitors of Methyltransferases; purified enzyme, MTase-Glo SAH luminescence; active compounds read low; calls only at 40 µM; hit rate 3.9% among 25,000; call rule not given here
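Each enzyme was assayed with SAM and its substrate. SAH formation detected by MTase-Glo luminescence; single-point 40 uM screen[…].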
Large screens that a line does not name were inactive; ! = a repeat was not active. This excerpt belongs to a sample that is enriched for hits.

O=C(/C=C/c1ccc(O)cc1)OCC1=CC2OC(=O)C3=CO[C@@H](O[C@@H]4O[C@H](CO)[C@@H](O)[C@H](O)[C@H]4O)[C@H]1[C@@H]32 (stereo partly drawn)	none
COc1cc2c(NC3CCN(C(C)C)CC3)nc(N3CCC(F)(F)CC3)nc2cc1OCCCN1CCCC1	Methyltransferases active
CC1CCC/C=C/C(=O)c2c(O)cc(O)cc2CC(=O)O1 (stereo not drawn)	none
CCCN1C(=O)c2cc(C(=O)N3CCN(c4ccccc4F)CC3)nn2CC1(C)C(=O)NC1CCCC1 (stereo not drawn)	none
Cc1cc(O[C@@H]2O[C@H](COC(=O)CC(=O)O)[C@@H](O)[C@H](O)[C@H]2O)c(C(C)C)cc1O	none
CCCCN1C(=O)c2cc(C(=O)NCc3ccc4c(c3)OCO4)nn2CC1(C)C(=O)NC1CCCC1 (stereo not drawn)	none
C=C1C(OC2OC(CO)C(O)C(O)C2O)CC2C(C)(C)C(O)CCC2(C)C1CC/C(C)=C\COC(=O)CC(=O)O (stereo not drawn)	Methyltransferases active
C[C@@H]1CC[C@]2(C(=O)O[C@@H]3O[C@H](CO)[C@@H](O)[C@H](O)[C@H]3O)CC[C@]3(C)C(=CCC4[C@@]5(C)C[C@@H](O)[C@H](O)C(C)(C)C5CC[C@]43C)C2[C@]1(C)O (stereo partly drawn)	none
CCCn1cc2c(nc(NC(=O)Nc3ccc(OC)cc3)n3nc(-c4ccco4)nc23)n1	none
CC(C)C[C@H](C(=O)O)c1cc(-c2ccc(C(F)(F)F)cc2)cc(-c2ccc(C(F)(F)F)cc2)c1	Methyltransferases active
OC[C@H]1O[C@@H](Oc2ccc(O)c3cccc(O)c23)[C@H](O)[C@@H](O)[C@@H]1O	Methyltransferases active
COc1cc(/C=C/C(=O)O[C@H]2[C@H](O)[C@@H](CO)O[C@@]2(CO)O[C@H]2O[C@H](CO)[C@@H](O)[C@H](O)[C@H]2O)cc(OC)c1O	none
CCC(C)NC(=O)c1ccc2c(=O)n(C3CC3)c3nn(CC(=O)NC4CCCC4)c(=O)n3c2c1 (stereo not drawn)	none
O=C(CCc1nnn2c1CN(C(=O)COc1ccc(F)cc1)CC2)N1CCCC1	none
COC(=O)CCSC/C=C(\C)CCn1cc(CCc2ccc(-c3ccccc3)cc2)nn1	Methyltransferases active!
COCCCNC(=O)C1(C)Cn2nc(-c3ccccc3)cc2C(=O)N1Cc1ccccc1OC (stereo not drawn)	none
CCC(=O)N1CCOc2c(cc(-c3ccc(OC)c(OC)c3)cc2OC[C@H]2CCCN(C)C2)C1	Methyltransferases active!
COc1cc(C(=O)OC[C@H]2O[C@@H](Oc3ccccc3/C=C/C(=O)O)[C@H](O)[C@@H](O)[C@@H]2O)cc(OC)c1OC	Methyltransferases active
CCC1C(=O)N(C)c2cnc(Nc3ccc(C(=O)NC4CCN(C)CC4)cc3OC)nc2N1C1CCCC1 (stereo not drawn)	Methyltransferases active
Fc1ccccc1CN1CCCC2(CCN(c3cnccn3)C2)C1 (stereo not drawn)	none
CCCn1c(=O)c2ccccc2n2c(=O)n(Cc3ccccc3F)nc12	none
COc1ccccc1CNC(=O)C1(C)Cn2nc(-c3ccccc3)cc2C(=O)N1c1ccc(C)cc1Cl (stereo not drawn)	none
CC(C)NC(=O)c1ccc2c(=O)n(C(C)C)c3nn(CC(=O)NC(C)(C)C)c(=O)n3c2c1	none
O=C(O)C1=CC(=C(c2ccc(O)c(C(=O)O)c2)c2ccc(O)c(C(=O)O)c2)C=CC1=O	Methyltransferases active
COC(=O)c1cc2n(n1)CC(C)(C(=O)NC1CCC(C)CC1)N(CCc1ccc(Cl)cc1)C2=O (stereo not drawn)	none
C[C@@H]1O[C@@H](O[C@@H]2CO[C@@H](O[C@H]3CC[C@@]4(C)C(CC[C@]5(C)C4CC=C4[C@@H]6CC(C)(C)CC[C@]6(C(=O)O[C@@H]6O[C@H](CO)[C@@H](O)[C@H](O)[C@H]6O)CC[C@]45C)[C@]3(C)CO)[C@H](O)[C@H]2O[C@@H]2O[C@H](CO)[C@@H](O)[C@H](O)[C@H]2O)[C@H](O)[C@H](O)[C@H]1O (stereo partly drawn)	none
CC1OC(OC2C(O)COC(O[C@@H]3[C@@H](O)[C@@H](O)[C@H](OC4C(OC(=O)[C@]56CCC(C)(C)CC5C5=CCC7[C@@]8(C)C[C@H](O)[C@H](OC9OC(CO)C(O)C(O)C9O)[C@@](C)(CO)C8[C@H](O)C[C@@]7(C)[C@]5(C)CC6)OCC(O)C4O)O[C@H]3C)C2O)C(O)C(O)C1O (stereo partly drawn)	none
COC(=O)c1ccc(O[C@@H]2O[C@H](CO)[C@@H](O)[C@H](O)[C@H]2O)c(OC)c1	none
COc1ccc(CCNC(=O)c2cc3n(n2)CC(C)(C(=O)NC2CCCC2)N(C)C3=O)c(OC)c1 (stereo not drawn)	none
COc1ccc(-c2nc(N3CCOCC3)cc3c2CN(Cc2ccccc2)C3=O)cn1	none
CCCCN1C(=O)c2cc3ccc(OC)cc3n2CC1(C)C(=O)NC1CCCC1 (stereo not drawn)	none
CC(C)OCCCNC(=O)C1(C)Cn2c(cc3ccccc32)C(=O)N1CCc1cccs1 (stereo not drawn)	none
CCCCCNC(=O)c1ccc2c(=O)nc3c(-c4cccc(F)c4)n[nH]n3c2c1	none
O=C(Nc1ccc(Cl)cc1)c1nc(Nc2ccccc2)c2ccccc2n1	none
O=C(O)c1ccc(OC2OC(CO)C(O)C(O)C2O)cc1 (stereo not drawn)	none
O=C(NC1CCN(Cc2ccccc2)CC1)C1CCCN(c2cnc3nccnc3c2)C1 (stereo not drawn)	none
Cc1ccc(-c2nc3cnccn3c2NCCC(=O)O)cc1	none
CCCCN1C(=O)c2cc(C(=O)NCc3ccc(OCC)cc3)nn2CC1(C)C(=O)NC1CCCC1 (stereo not drawn)	none
COc1ccc([C@H]2Cc3cccc(O)c3C(=O)O2)cc1OC	none
COc1cc(COC2OC(CO)C(O)C(O)C2O)cc(OC)c1O (stereo not drawn)	none
COc1ccccc1-c1cc(C(=O)N2CCOCC2)nc2c1cnn2C	none
COc1ccc(CNc2nc3c(-c4ccc(Cl)cc4)nnn3c3ccccc23)cc1	none
CC(NC(=O)c1cc2n(n1)CC(C)(C(=O)NC1CCCC1)N(C)C2=O)c1ccccc1 (stereo not drawn)	none
CN1C(=O)c2cc(C(=O)NCCN3CCCCC3)nn2CC1(C)C(=O)NCc1ccccc1 (stereo not drawn)	none
CCCn1c(=O)c2ccc(C(=O)NC3CCCC3)cc2n2c(=O)n(CC(=O)c3ccc(OCC)cc3)nc12	none
CN1C(=O)c2cc(C(=O)Nc3cccc(F)c3)nn2CC1(C)C(=O)NC1CCCCCC1 (stereo not drawn)	none
CC1(CO)CC[C@]2(C(=O)O[C@@H]3O[C@H](CO)[C@@H](O)[C@H](O)[C@H]3O)CC[C@]3(C)C(=CCC4[C@@]5(C)C[C@H](O)[C@H](O[C@@H]6OC[C@@H](O)[C@H](O)[C@H]6O)[C@@](C)(CO)C5CC[C@]43C)C2C1 (stereo partly drawn)	Methyltransferases active
O=C(Cn1c(=O)oc2cc(S(=O)(=O)N3CCCC3)ccc21)Nc1ccc(Cl)cc1F	none
C=C[C@H]1C(O[C@@H]2O[C@H](CO)[C@@H](O)[C@H](O)[C@H]2O)OC=C2C(=O)N3CCc4c([nH]c5ccccc45)[C@H]3C[C@H]21 (stereo partly drawn)	none
COc1cccc([S+](=O)([O-])N2CCC23Cc2ccccc2NC3=O)c1 (stereo not drawn)	none
Cc1ccc(CNC(=O)c2ccc3c(=O)nc4c(-c5cccc(C)c5)n[nH]n4c3c2)cc1	none
CCn1nccc1C(=O)N1CCC(Nc2nccnc2OC)CC1	none
CCn1c(=O)n(CC)c2cc(S(=O)(=O)Nc3ccc(F)cc3)ccc21	none
CCOCCCNc1nc2c(-c3cccc(F)c3)nnn2c2ccc(Cl)cc12	none
